Data on 65 compounds can be found in ChEMBL document CHEMBL3988442, “University of Dundee, Small-Polar-MMV Screening Library” (2021).

Out of some 48,000 compounds screened, about 13,000 (27%) showed an effect of 50% or more. Some of the results follow.

The experiment has as its system Wolbachia pipientis. Nature of the experiment: Anti-Wolbachia Cell-Based Screen. It counts as functional. Also noted: scale not given: in the data most compounds retested in dose-response had high values. The conditions noted are these: 5 µM.
For the compound `O[C@@H]1C[C@H]2CN(Cc3ccsc3)[C@@H](Cc3ccccc3)CN2C1`, the “Percent Effect” value is 108.5%.
Take `CC(C)CN(c1cn[nH]c1)S(=O)(=O)c1cccc(C#N)c1`: the “Percent Effect” value was -11.66%.
The same measure for `Cc1noc(C(C)Nc2ccc3oc(=O)[nH]c3c2)n1` (stereo not given): -7.057%.
Regarding `Cc1nn(C)c(N(C)C)c1CNCc1cccnc1N(C)C`, the “Percent Effect” value is recorded as 64.69%.
As to `COCc1c(C(=O)O)nnn1Cc1cccc(C(F)(F)F)c1`, the “Percent Effect” value is given as 8.575%.
For the compound `O=C(c1ccc(F)cc1)N1C[C@@H]2CN(c3ncccn3)C[C@@H]2C1`, the “Percent Effect” value is 2.652%.
The same measure for `CCCNC(=O)c1cnc(N(C)C)nc1COC`: 7.705%.
The same measure for `Cc1ccc(C(=O)NCCCS(C)(=O)=O)c(=O)[nH]1`: 0.8619%; for `Cn1ccnc1CN1CCCN(C(=O)c2ccc3c(c2)COC3)CC1`: -4.984%; for `CN1CCN(C(=O)c2ncn3c2CNS(=O)(=O)c2ccccc2-3)CC1`: 3.453%.
Take `CCOC(=O)[C@]12CCCN(Cc3nccs3)C[C@H]1CN(CCOC)C2.O=C(O)C(F)(F)F.O=C(O)C(F)(F)F`: the “Percent Effect” value is -1.05%.
Consider `CN1C(=O)C(c2cccnc2)CC12CCN(C(=O)c1cccn1C)CC2` (stereo not given), for which the “Percent Effect” value is listed as -11.09%.
As to `CCc1nnc(CN(C)c2nccc(N3CCCC(O)C3)n2)o1` (stereo not given), the “Percent Effect” value is reported as 80.06%.
Turning to `COc1cccc(CNCC2CN(C)CCO2)c1` (stereo not given), the “Percent Effect” value stood at 98.93%.
In the case of `CC(C)c1cnc(CN(C)C2CCN(CCc3ccccn3)C2)o1` (stereo not given), the “Percent Effect” value is -3.925%.
With `O=C(CCOc1ccccc1F)N1CCCCC1Cn1cccn1` (stereo not given), the “Percent Effect” value is listed as 114.4%.
The same measure for `CCN1CCN2CCCN(S(=O)(=O)c3cccc(F)c3)C2C1=O` (stereo not given): 4.508%.
The same measure for `COC(=O)CN(C(=O)c1ccoc1)c1cccc(F)c1`: 2.098%; for `CCCN1CCc2[nH]nc(C(=O)N3CCNC(=O)C3)c2C1.O=C(O)C(F)(F)F.O=C(O)C(F)(F)F`: -12.08%.
The same measure for `CN(C)C(=O)N1C[C@H](Oc2ccccn2)[C@H]2OCCC[C@H]21.O=C(O)C(F)(F)F`: -8.316%; for `Cc1ccc(CNC2CCCc3c2cnn3Cc2ccccc2)s1.Cl` (stereo not given): 8.556%.
For `Cn1cc(CN2CCc3onc(COc4cccnc4)c3C2)cn1.O=C(O)C(F)(F)F.O=C(O)C(F)(F)F`, the “Percent Effect” value is -7.028%.
For the compound `O=C(NC1CCCc2nc(N3CCOCC3)ncc21)C1CCCC1` (stereo not given), the “Percent Effect” value came to 122.7%.
For `O=C(c1cc2cccc(F)c2[nH]1)N1C[C@@H](O)[C@H](N2CCOCC2)C1`, the “Percent Effect” value was determined as 110.4%.
`O=C(c1ccccc1F)N1CC(c2nc(C3CC3)no2)C1`: the “Percent Effect” value was 5.464%.
The same measure for `O=C(Cn1cc(-c2ccccc2)ncc1=O)Nc1nnc[nH]1`: -2.785%; for `COCCS(=O)(=O)NC(C)c1ccc(-n2nc(C)cc2C)cc1` (stereo not given): -14.21%.
The same measure for `Nc1cc(C(=O)N2CCC3(CC2)Nc2ccccc2NC3=O)ccn1`: 3.743%; for `Cc1cnn(CC2CCN(c3cc(C(C)C)nc4ccnn34)CC2)c1`: -2.497%; for `Cc1cnc(N2CCC3(CCC(C(=O)NC(C)C)OC3)CC2)nc1` (stereo not given): -9.523%.
On to `Cc1cnn(CC2CCCN2Cc2nccn2C)c1` (stereo not given), for which the “Percent Effect” value is recorded as -1.089%.
The same measure for `COc1ccc2c(c1)CCCN2Cc1nc2c(cnn2C)c(=O)[nH]1`: -6.912%; for `CN1CC(C(=O)N2CCC(Oc3ccccc3Cl)CC2)CC1=O` (stereo not given): 1.662%; for `O=C(C1CCOCC1)N1C[C@@H]2OCCN(CCN3CCCC3)[C@@H]2C1`: -5.298%.
For `CN(C)Cc1ccnc(C2CCCN2Cc2cc3ccccc3s2)n1` (stereo not given), the “Percent Effect” value turned out to be 97.93%.
The same measure for `COc1ncccc1C(=O)NCC1Cc2ccccc2O1` (stereo not given): 13.43%; for `O=C1CCCN1CC1CCCCN1C(=O)Nc1cccnc1` (stereo not given): 2.863%; for `O=C(CCn1cccn1)N1CCN(CC(F)F)CC1`: 6.604%.
The same measure for `CCCS(=O)(=O)c1ccc(N2CCN(c3ccccn3)CC2)nn1`: 2.245%; for `Cc1ccc(S(=O)(=O)NCc2cccc(C(=O)N3CCCC3)c2)cc1F`: 110.6%; for `CCNC(=O)[C@@H]1C[C@@H](NC(=O)c2cc(C)on2)CN1Cc1ccccn1`: 121.6%.
Regarding `CN1CCN(C(CNC(=O)c2ccc(Cl)cc2F)c2cccs2)CC1` (stereo not given), the “Percent Effect” value is -14.94%.
The same measure for `Cc1nc(CN2CCN(C3CCOC3)Cc3cccnc32)cs1.O=C(O)C(F)(F)F.O=C(O)C(F)(F)F.O=C(O)C(F)(F)F` (stereo not given): -13.84%; for `Cc1ccc(OCC(C)NS(C)(=O)=O)cc1C` (stereo not given): 1.577%; for `CCn1nccc1C(=O)NC(Cn1cccn1)C(C)(C)C` (stereo not given): 98.31%.
Turning to `COCCNc1c(-c2ccc(C)cc2)c(=O)c1=O`, the “Percent Effect” value came out at 115.7%.
The same measure for `NC(=O)C1CCN(CCc2ccc(NCc3ccsc3)cc2)CC1`: -14.27%; for `CNS(=O)(=O)c1ccc(CN2CCCC2c2ccc(F)cc2)cc1` (stereo not given): -2.722%.
The same measure for `Cn1nc(Cn2ccnc2)c2c1CN(Cc1ccoc1)C2.O=C(O)C(F)(F)F.O=C(O)C(F)(F)F`: -6.284%; for `CC(C)[C@H]1CN(C(=O)CC2CCC2)C[C@@H]1N(C)C`: 88.21%; for `CN1CC(=O)N(c2ccccc2)CC12CCN(Cc1cccnc1)C2.O=C(O)C(F)(F)F.O=C(O)C(F)(F)F.O=C(O)C(F)(F)F` (stereo not given): -4.544%.
For the compound `Cc1csc(Nc2nccnc2C2CCCN2S(C)(=O)=O)n1` (stereo not given), the “Percent Effect” value amounted to 47.35%.
The same measure for `Cc1ncc(S(C)(=O)=O)c(N2CCCN(Cc3ccccn3)CC2)n1`: 10.32%; for `O=C(N1CCC(Oc2ccncc2)C1)C1(c2ccccc2F)CC1` (stereo not given): -11.14%.
For `CN(Cc1ccsc1)C(=O)CNC(=O)N1CCc2ccccc2C1`, the “Percent Effect” value turned out to be 90.63%.
For `CSCCC1CC(=O)Nc2cc(O)c(C)cc21` (stereo not given), the “Percent Effect” value was 3.121%.
The same measure for `O=C(O)C(F)(F)F.O=C(O)C(F)(F)F.c1cc(CN2CCCn3cnc(COCC4CC4)c3C2)ccn1`: -1.984%; for `Cn1c(C(=O)NC(Cc2ccsc2)c2cccnc2)cc(=O)n(C)c1=O` (stereo not given): 166.4%.
The same measure for `Cn1nc(CN2CCCC2)c2c1CN(C(=O)c1ccncc1F)CC2`: -1.138%; for `CC(C)N1CCCC2(CCN(c3nccc(C(F)(F)F)n3)C2)C1=O` (stereo not given): -9.493%.
The same measure for `CCN1CC2(CCOCC2)c2cc(NS(=O)(=O)CC)ccc21.O=C(O)C(F)(F)F`: 93.24%.
Consider `Cc1nsc(NCc2ccc(S(=O)(=O)N(C)C(C)C)cc2)n1`, for which the “Percent Effect” value came out at 22.68%.
Turning to `Cc1nc(C2CCCN2CCc2cccs2)no1` (stereo not given), the “Percent Effect” value came to -9.357%.
The same measure for `Cc1cc(C)n(-c2cncc(N3CCN(C(=O)C(C)(C)C)CC3)n2)n1`: 6.121%; for `CCc1cnc(CN(C(C)=O)C2CCN(CCc3cccs3)C2)o1` (stereo not given): 1.615%.
